Assay results published in PubChem BioAssay.
Active and inactive are the calls of the source. Unless noted, no rule for the calls is given here.

Key:
[1] = A549 cell viability effects, profiling panel, calcein-AM fluorescence, 48 h, basal (AID 1162); conditions: higher = more signal; also: test concentration not given here
[2] = adipocyte viability effects, profiling panel, cell-based, 3T3-L1 adipocytes, calcein-AM fluorescence, 48 h, basal (AID 1163); conditions: 3T3-L1 adipocytes viability, higher = more signal; also: test concentration not given here
[3] = HepG2 cell viability effects, profiling panel, calcein-AM fluorescence, 48 h, basal (AID 1164); conditions: higher = more signal; also: test concentration not given here
[4] = MM1S cell viability effects, profiling panel, calcein-AM fluorescence, 48 h, basal (AID 1165); conditions: higher = more signal;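 also: viability of MM1S multiple myeloma cells under basal unstimulated conditions; test concentration not given here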
[5] = basal RPMI8226 viability, no added stimulus, profiling panel, cell-based, calcein-AM fluorescence, 48 h, PK04 Diversity Set (AID 1166); conditions: RPMI8226 myeloma viability, higher = more signal;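 also: cells grown under basal conditions without added stimulus; test concentration not given here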
[6] = basal HepG2 mitochondrial membrane potential changes, profiling panel, cell-based, JC-1 fluorescence, 24 h, 100 nL compound (AID 1167); conditions: higher = more signal; also: test concentration not given here
[7] = basal 3T3-L1 adipocyte mitochondrial potential changes, profiling panel, cell-based, JC-1 fluorescence, 3T3-L1 adipocytes, 24 h, 100 nL compound (AID 1168); conditions: JC-1 mitochondrial fluorescence, higher = more signal, called active from +8 up or from −8 down; also: test concentration not given here
[8] = basal RPMI8226 mitochondrial membrane potential changes, profiling panel, cell-based, JC-1 fluorescence, 24 h, 100 nL compound (AID 1169); conditions: RPMI8226 myeloma, JC-1 mitochondrial potential fluorescence, higher = more signal; also: test concentration not given here
[9] = basal MM1S mitochondrial membrane potential changes, profiling panel, cell-based, JC-1 fluorescence, 24 h, 100 nL compound (AID 1170); conditions: higher = more signal; also: test concentration not given here
[10] = A549 lung cancer cell viability effects, profiling panel, resazurin fluorescence, 24 h, PK04 Diversity Set (AID 1171); conditions: higher = more signal, called active from +8 up or from −8 down; also: test concentration not given here
[11] = HepG2 liver cancer cell viability effects, profiling panel, resazurin fluorescence, 24 h, PK04 Diversity Set (AID 1172); conditions: higher = more signal; also: test concentration not given here
[12] = basal S. cerevisiae growth modulation, no modifier, primary screen, OD600, strain BY4716, 24 h, basal condition (AID 1173); conditions: OD600, 24 h, higher = more signal, called active from +8 up or from −8 down
[13] = MM1S myeloma cell viability, profiling panel, resazurin fluorescence, basal, 24 h, PK04 Diversity Set (AID 1174); conditions: higher = more signal, called active from +8 up or from −8 down;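 also: MM1S multiple myeloma cell line; test concentration not given here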
[14] = target: Dihydroorotate dehydrogenase (quinone), mitochondrial (Plasmodium falciparum (isolate 3D7)) (UniProt Q08210); assay: PfDHODH enzyme inhibitors, primary screen, biochemical, C-terminal His tag, absorbance 600 nm (AID 1175); conditions: DCIP absorbance 600 nm, higher = more signal, called active from +8 up or from −8 down;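 also: recombinant parasite enzyme with a five histidine tag at its C terminus; test concentration not given here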
Chain of Dihydroorotate dehydrogenase (quinone), mitochondrial (Plasmodium falciparum (isolate 3D7)) (Q08210 whole entry, looked up): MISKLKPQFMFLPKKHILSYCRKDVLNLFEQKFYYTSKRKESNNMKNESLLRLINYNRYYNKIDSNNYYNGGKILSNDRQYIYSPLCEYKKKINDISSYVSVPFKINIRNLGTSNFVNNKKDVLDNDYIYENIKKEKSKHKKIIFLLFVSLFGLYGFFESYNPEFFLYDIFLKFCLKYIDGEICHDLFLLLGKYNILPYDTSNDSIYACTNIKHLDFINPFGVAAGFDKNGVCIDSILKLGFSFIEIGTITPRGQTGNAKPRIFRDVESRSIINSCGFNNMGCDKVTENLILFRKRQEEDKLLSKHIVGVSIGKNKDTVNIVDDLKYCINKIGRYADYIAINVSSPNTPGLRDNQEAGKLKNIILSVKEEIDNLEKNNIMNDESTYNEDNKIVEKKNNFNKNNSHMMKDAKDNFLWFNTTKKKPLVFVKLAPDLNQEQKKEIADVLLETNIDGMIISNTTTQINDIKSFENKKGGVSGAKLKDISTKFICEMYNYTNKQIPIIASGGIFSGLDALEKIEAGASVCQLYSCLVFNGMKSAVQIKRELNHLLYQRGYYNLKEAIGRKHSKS

[15] = P. aeruginosa biofilm formation inhibitors, primary screen, strain PAO1, LB-PBS medium, absorbance 600 nm (AID 1176); also: test concentration not given here; conditions: P. aeruginosa PAO1 growth/biofilm, A600, 12 h; higher = more signal
[16] = S. cerevisiae RM11-1a growth modifiers, primary screen, strain RM11-1a, OD600, basal, 24 h (AID 1177); conditions: OD600, 24 h, higher = more signal, called active from +8 up or from −8 down;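 also: cultures grown under basal conditions with no added stressor; test concentration not given here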
[17] = E. coli acrAB mutant growth effects, primary screen, E. coli filamentation inducers, strain DRC39, OD650, 24 h (AID 1178); conditions: higher = more signal, called active from +8 up or from −8 down;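 also: growth measured as culture turbidity by optical density at 650 nm; test concentration not given here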
[18] = E. coli acrAB mutant growth effects, primary screen, E. coli filamentation inducers, strain DRC39, OD650, 48 h (AID 1179);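 also: screen aims at cell division blockers that make cells filament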; conditions: E. coli DRC39 delta-acrAB growth, higher = more signal, called active from +8 up or from −8 down
[19] = RPMI8226 myeloma cell viability, profiling panel, resazurin fluorescence, basal, 24 h, PK04 Diversity Set (AID 1180); conditions: higher = more signal;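 also: RPMI8826 multiple myeloma cell line at 5000 cells per well; test concentration not given here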
[20] = target: E3 ubiquitin-protein ligase XIAP (Homo sapiens) (UniProt P98170); assay: XIAP binders, primary screen, biophysical, small-molecule microarray, fluorescence 635 nm (AID 1181); conditions: small-molecule microarray binding, higher = more signal;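 also: score merges 667 nm emission and signal to noise over triplicate slides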
Chain of E3 ubiquitin-protein ligase XIAP (Homo sapiens) (P98170 whole entry, looked up): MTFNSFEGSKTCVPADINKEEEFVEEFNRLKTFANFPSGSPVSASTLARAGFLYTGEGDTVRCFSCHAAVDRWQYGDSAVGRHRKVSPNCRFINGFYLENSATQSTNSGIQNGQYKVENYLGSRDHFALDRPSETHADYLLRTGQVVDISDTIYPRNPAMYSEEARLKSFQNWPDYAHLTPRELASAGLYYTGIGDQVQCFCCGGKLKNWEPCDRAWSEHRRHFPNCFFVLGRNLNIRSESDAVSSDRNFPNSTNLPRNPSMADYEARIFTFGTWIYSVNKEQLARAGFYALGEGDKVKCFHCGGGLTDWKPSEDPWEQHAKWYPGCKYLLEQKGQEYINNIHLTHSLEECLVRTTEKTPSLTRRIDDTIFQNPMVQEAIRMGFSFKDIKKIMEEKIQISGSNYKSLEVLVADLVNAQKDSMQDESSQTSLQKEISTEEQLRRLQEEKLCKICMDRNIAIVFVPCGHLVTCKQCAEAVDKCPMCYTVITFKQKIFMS

SMILES | z-score [1] | z-score [2] | z-score [3] | z-score [4] | z-score [5] | z-score [6] | z-score [7] | z-score [8] | z-score [9] | z-score [10] | z-score [11] | z-score [12] | z-score [13] | composite z-score [14] | z-score [15] | z-score [16] | z-score [17] | z-score [18] | z-score [19] | composite z-score [20]
NC(=O)NCC#Cc1ccc2c(c1)[C@]1(C(=O)N2)[C@H](c2ccc(O)cc2)N2[C@H](c3ccccc3)[C@H](c3ccccc3)OC(=O)[C@H]2[C@@H]1C(=O)N1CCN(c2ncccn2)CC1 | 0.719 | 0.464 | -1.08 | 0.252 | 0.719 | -1.83 | -0.197 (inactive) | 0.591 | 1.06 | 0.956 (inactive) | -0.271 | 0.244 (inactive) | 0.965 (inactive) | -0.154 (inactive) | 1.18 (inactive) | 0.517 (inactive) | 0.247 (inactive) | 0.0093 (inactive) | 1.24 | -0.0004
COc1ccc([Si](C)(C)[C@@H]2[C@@H](CCO)O[C@]3(C(=O)N(Cc4cccc(N(C=O)c5ccccc5)c4)c4ccccc43)[C@H]2C)cc1 | -1.54 | 1.72 | -0.854 | -1.12 | -1.68 | 0.719 | -0.0903 (inactive) | -0.881 | 0.0823 | -2.24 (inactive) | -2.41 | 1.27 (inactive) | -3.21 (inactive) | -0.82 (inactive) | -0.0818 (inactive) | 4.68 (inactive) | -0.818 (inactive) | -1.62 (inactive) | -2.73 | 0.0449
CCCC[C@@H]1C[C@H]1[C@@H](NC(=O)c1ccccc1)c1ccccc1 | -1.2 | -0.902 | -1.02 | -1.43 | -1.48 | -2.36 | -1.07 (inactive) | 0.203 | -1.25 | -0.324 (inactive) | 0.237 | 1.21 (inactive) | -0.694 (inactive) | -0.113 (inactive) | -0.471 (inactive) | 0.601 (inactive) | 0.104 (inactive) | 0.233 (inactive) | -1.07 | -0.0289
Oc1ccc2cc[n+](Cc3cccc(OC(F)(F)F)c3)cc2c1 | 0.609 | 0.128 | 0.577 | 0.683 | -0.592 | 0.303 | 0.339 (inactive) | 0.593 | -0.862 | -1.81 (inactive) | -0.975 | 0.236 (inactive) | -0.304 (inactive) | -1.09 (inactive) | 0.0061 (inactive) | 0.585 (inactive) | 0.4 (inactive) | 0.743 (inactive) | -1.07 | 0.202
O=C(NCc1ccccc1)[C@@H]1c2ccccc2C(=O)N(C2CCCCC2)[C@H]1c1ccc(CO)cc1 | 1.53 | -0.116 | 1.54 | 0.499 | -0.0572 | 2.46 | 0.401 (inactive) | 0.739 | -0.531 | -0.222 (inactive) | -0.178 | 0.0854 (inactive) | -0.765 (inactive) | 0.0557 (inactive) | 0.0993 (inactive) | 0.138 (inactive) | 0.0692 (inactive) | 0.268 (inactive) | -1.7 | 0.117
O=C1OCCC=C[C@H]2OC34C=CCN(c5ccc6ccccc6c5)C(=O)[C@H]3N(CCCCCCO)C(=O)[C@@H]4C12 (stereo not given in full) | 0.705 | -0.488 | 0.461 | 1.1 | 0.734 | 1.3 | 0.0246 (inactive) | -0.00773 | -0.456 | 0.866 (inactive) | 0.523 | -0.546 (inactive) | -0.0449 (inactive) | 0.401 (inactive) | -0.497 (inactive) | 0.522 (inactive) | 0.982 (inactive) | 1.29 (inactive) | 0.868 | -0.0953
CCOC1=C2C(c3ccc(C)cc3)N(S(=O)(=O)c3ccc(C)cc3)CC2n2c(=O)n(-c3ccccc3)c(=O)n2C1 (stereo not given) | -0.943 | -0.334 | -0.422 | -0.255 | -0.546 | 1.53 | 0.497 (inactive) | 0.709 | -1.03 | -0.629 (inactive) | -0.994 | 1.21 (inactive) | -0.932 (inactive) | -2.05 (inactive) | -0.172 (inactive) | 0.135 (inactive) | -0.15 (inactive) | 0.717 (inactive) | -0.774 | 0.199
C[N+](C)(C)CCCC[C@@H]1NC(=O)[C@@H]2C[C@H](C(=O)NCCCCCCNC(=O)CS)[C@H](c3cccc(OCCO)c3)N2C1=O | -0.14 | -0.0406 | 1.5 | 0.954 | 0.186 | 1.53 | 0.215 (inactive) | 0.476 | -0.677 | -0.333 (inactive) | 0.0265 | 0.159 (inactive) | -0.0664 (inactive) | 0.092 (inactive) | -0.117 (inactive) | -0.18 (inactive) | 0.253 (inactive) | 0.832 (inactive) | 0.24 | 0.131
O=C(N1CCCCC1)[C@]1(CCS(=O)(=O)c2ccccc2)N=C(c2ccc(OCCCO)cc2)O[C@@H]1c1ccccc1 | -1.64 | 1.68 | -0.663 | -1.5 | -3.65 | -0.0371 | -0.136 (inactive) | -1.1 | -0.751 | -1.32 (inactive) | 0.0192 | -0.678 (inactive) | -2.49 (inactive) | 0.813 (inactive) | -0.345 (inactive) | 0.525 (inactive) | 0.779 (inactive) | -0.385 (inactive) | -1.61 | 0.0257
